Source: PubChem BioAssay AID2284183 (EPA ToxCast)
Activity calls are given as the source filed them. The calls were made as follows: active = hit-call score of the fitted dose curve at least 0.9, where 1 is the maximum; inactive = score below 0.9.

target: human Tachykinin Receptor NK2 Agonism, TACR2 (gene 6865) (UniProt P21452); experiment: ERF_TW_GPCR_hTACR2: Eurofins (ERF) G Protein-Coupled Receptor (GPCR) Radioligand Binding LeadHunter Assay for human Tachykinin Receptor NK2 Agonism
Protocol: ERF_TW_GPCR_hTACR2 is a biochemical, single-readout assay that uses extracted gene-proteins in a cell-free assay. Measurements were taken 1.5 hour after chemical dosing in a 96-well plate. See NK2 Human Tachykinin GPCR Binding (Antagonist Radioligand) Assay, Panlabs.ERF_TW_GPCR_hTACR2 is an assay component calculated from the ERF_TW_GPCR_hTACR2 assay. It is designed to measure radioligand binding using a type of binding reporter as detected by scintillation counting with radiometry technology.Data from the assay component ERF_TW_GPCR_hTACR2 was analyzed at the assay endpoint, ERF_TW_GPCR_hTACR2, in the positive analysis fitting direction relative to DMSO as the negative control and baseline of activity. Using a type of binding reporter, loss-of-signal activity can be used to understand changes in radioligand binding as they relate to gene TACR2. To generalize the intended target to other relatable targets, this assay endpoint is annotated to the gpcr intended target family, where the subfamily is tachykinin.
Human recombinant neurokinin NK2 receptor expressed in CHO-hNK2 cells are used to prepare membranes in modified HEPES buffer pH 7.4. A 5 ug aliquot of membrane is incubated with 0.02 nM [125I]-Neurokinin A for 120 minutes at 25C. […] Membranes are filtered and washed, the filters are then counted to determine [125I]-Neurokinin A specifically bound. […]

Chain of human Tachykinin Receptor NK2 Agonism, TACR2 (gene 6865) (P21452 whole entry, looked up): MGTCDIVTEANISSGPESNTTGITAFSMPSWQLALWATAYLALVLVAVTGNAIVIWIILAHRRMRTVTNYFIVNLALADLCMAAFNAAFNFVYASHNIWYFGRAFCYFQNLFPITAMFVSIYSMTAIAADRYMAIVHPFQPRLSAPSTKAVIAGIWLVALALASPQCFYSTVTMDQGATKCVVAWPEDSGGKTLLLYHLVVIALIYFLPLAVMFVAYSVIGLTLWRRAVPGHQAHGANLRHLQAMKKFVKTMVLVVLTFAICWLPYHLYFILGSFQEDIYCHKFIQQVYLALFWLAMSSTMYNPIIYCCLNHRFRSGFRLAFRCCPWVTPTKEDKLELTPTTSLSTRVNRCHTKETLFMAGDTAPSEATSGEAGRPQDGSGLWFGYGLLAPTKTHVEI

SMILES | AC50
O=C(/C=C/c1ccc(O)cc1)CC(=O)/C=C/c1ccc(O)cc1 | 1.08 µM (active)
